# From ChEMBL document CHEMBL1961873, “Compounds: GSK PKIS; Assays: Nanosyn kinase panel” (2012)
# What was measured:
# [1] = biological target: Protein kinase C gamma type (Homo sapiens) (UniProt P05129); conditions: at 1 µM;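 note: each value is an averaged percent inhibition of the enzyme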
# [2] = biological target: T1, Protein kinase C iota type (Homo sapiens) (UniProt P41743); conditions: at 0.1 µM
# T1 sequence (whole entry): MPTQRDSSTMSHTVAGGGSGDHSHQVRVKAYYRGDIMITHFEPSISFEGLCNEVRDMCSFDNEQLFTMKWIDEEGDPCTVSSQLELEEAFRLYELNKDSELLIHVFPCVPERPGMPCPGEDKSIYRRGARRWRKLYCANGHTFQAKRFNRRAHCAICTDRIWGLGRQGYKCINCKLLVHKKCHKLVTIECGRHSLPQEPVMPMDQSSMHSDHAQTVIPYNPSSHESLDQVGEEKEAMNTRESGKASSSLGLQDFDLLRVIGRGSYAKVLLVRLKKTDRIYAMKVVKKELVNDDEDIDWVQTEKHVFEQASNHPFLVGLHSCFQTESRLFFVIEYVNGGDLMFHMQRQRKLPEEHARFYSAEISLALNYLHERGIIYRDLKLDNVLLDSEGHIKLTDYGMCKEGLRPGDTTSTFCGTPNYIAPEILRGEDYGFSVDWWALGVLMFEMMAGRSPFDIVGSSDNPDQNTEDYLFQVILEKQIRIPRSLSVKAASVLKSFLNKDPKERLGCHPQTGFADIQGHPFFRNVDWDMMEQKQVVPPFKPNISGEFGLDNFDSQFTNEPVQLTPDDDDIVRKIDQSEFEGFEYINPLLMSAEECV
# [3] = biological target: T1, Protein kinase C iota type (Homo sapiens); conditions: at 1 µM
# [4] = biological target: Protein kinase C theta type (Homo sapiens) (UniProt Q04759); conditions: at 0.1 µM
# [5] = biological target: Protein kinase C theta type (Homo sapiens) (UniProt Q04759); conditions: at 1 µM
# [6] = biological target: Protein kinase C beta type (Homo sapiens) (UniProt P05771); conditions: at 0.1 µM
# [7] = biological target: Protein kinase C beta type (Homo sapiens) (UniProt P05771); conditions: at 1 µM
# [8] = biological target: T2, Serine/threonine-protein kinase D1 (Homo sapiens) (UniProt Q15139); conditions: at 0.1 µM
# T2 sequence (whole entry): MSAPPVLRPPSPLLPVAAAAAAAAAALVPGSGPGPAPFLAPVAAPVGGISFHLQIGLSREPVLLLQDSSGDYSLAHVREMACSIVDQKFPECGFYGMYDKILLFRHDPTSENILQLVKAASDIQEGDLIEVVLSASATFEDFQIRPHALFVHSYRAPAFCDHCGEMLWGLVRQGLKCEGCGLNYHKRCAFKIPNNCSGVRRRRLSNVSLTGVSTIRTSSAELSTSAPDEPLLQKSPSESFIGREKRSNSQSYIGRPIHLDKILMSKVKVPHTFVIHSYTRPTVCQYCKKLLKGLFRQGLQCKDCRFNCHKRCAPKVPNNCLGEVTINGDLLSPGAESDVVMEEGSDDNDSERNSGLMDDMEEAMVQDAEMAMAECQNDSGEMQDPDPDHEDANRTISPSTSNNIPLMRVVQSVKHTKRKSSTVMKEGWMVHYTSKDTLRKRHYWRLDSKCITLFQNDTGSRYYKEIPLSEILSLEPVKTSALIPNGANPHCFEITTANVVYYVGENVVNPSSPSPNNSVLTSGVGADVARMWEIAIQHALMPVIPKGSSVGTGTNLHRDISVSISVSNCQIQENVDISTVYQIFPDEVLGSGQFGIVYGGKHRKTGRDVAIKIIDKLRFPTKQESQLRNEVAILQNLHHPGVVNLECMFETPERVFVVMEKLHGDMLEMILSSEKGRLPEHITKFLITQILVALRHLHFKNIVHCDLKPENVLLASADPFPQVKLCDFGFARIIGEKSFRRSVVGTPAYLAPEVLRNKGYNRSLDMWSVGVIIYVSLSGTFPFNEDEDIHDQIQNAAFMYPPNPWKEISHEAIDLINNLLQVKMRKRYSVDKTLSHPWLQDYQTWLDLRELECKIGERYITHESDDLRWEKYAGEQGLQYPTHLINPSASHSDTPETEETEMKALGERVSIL
# [9] = biological target: T2, Serine/threonine-protein kinase D1 (Homo sapiens); conditions: at 1 µM
# [10] = biological target: T3, Serine/threonine-protein kinase D2 (Homo sapiens) (UniProt Q9BZL6); conditions: at 0.1 µM
# T3 sequence (whole entry): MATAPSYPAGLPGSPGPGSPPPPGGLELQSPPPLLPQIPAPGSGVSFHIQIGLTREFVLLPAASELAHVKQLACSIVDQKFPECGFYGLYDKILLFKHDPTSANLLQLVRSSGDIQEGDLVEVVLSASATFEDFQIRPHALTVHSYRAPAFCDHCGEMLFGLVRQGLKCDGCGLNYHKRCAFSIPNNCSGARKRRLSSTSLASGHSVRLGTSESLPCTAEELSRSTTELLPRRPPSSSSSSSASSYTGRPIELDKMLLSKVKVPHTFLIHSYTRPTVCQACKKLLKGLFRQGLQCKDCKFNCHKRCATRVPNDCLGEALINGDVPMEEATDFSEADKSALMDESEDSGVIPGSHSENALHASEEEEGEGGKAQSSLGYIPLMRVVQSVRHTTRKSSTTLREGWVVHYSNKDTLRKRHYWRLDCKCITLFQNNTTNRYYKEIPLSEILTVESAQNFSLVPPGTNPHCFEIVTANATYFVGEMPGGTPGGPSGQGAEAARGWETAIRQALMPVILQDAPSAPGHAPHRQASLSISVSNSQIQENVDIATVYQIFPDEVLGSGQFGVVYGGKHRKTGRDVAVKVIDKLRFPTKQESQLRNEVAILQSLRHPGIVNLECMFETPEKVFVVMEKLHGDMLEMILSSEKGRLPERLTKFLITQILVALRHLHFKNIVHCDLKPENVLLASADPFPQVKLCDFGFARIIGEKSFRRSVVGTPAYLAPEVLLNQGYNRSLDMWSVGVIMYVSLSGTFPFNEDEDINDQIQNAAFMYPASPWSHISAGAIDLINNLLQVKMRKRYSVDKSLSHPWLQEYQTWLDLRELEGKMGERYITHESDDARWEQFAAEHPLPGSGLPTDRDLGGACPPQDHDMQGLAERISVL
# [11] = biological target: T3, Serine/threonine-protein kinase D2 (Homo sapiens); conditions: at 1 µM
# [12] = biological target: T4, Serine/threonine-protein kinase D3 (Homo sapiens) (UniProt O94806); conditions: at 0.1 µM
# T4 sequence (whole entry): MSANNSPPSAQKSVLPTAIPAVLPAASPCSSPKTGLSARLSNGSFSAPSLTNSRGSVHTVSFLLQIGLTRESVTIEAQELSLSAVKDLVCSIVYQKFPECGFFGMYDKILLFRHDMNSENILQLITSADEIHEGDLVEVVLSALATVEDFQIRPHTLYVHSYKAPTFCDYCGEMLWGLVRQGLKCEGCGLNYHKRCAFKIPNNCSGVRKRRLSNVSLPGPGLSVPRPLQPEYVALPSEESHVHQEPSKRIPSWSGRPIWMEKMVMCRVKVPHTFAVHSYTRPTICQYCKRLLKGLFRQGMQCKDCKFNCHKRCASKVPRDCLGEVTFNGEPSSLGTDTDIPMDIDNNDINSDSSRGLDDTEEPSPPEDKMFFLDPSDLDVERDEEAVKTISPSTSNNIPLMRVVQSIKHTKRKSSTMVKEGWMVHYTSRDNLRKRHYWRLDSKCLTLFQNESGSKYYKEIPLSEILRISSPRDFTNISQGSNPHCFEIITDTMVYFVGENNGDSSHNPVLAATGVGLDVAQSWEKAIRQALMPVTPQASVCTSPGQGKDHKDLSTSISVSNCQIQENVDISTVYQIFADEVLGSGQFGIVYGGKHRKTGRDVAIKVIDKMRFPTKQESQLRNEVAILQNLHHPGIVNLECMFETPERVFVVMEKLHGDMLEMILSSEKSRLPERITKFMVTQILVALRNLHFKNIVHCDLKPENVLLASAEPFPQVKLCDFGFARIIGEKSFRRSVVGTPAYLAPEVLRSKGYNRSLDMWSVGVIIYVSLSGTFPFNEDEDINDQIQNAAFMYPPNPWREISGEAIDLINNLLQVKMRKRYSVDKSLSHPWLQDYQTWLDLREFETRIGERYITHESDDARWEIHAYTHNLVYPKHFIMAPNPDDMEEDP
# [13] = biological target: T4, Serine/threonine-protein kinase D3 (Homo sapiens); conditions: at 1 µM
# [14] = biological target: T5, cGMP-dependent protein kinase 1 (Homo sapiens) (UniProt Q13976); conditions: at 0.1 µM
# T5 sequence (whole entry): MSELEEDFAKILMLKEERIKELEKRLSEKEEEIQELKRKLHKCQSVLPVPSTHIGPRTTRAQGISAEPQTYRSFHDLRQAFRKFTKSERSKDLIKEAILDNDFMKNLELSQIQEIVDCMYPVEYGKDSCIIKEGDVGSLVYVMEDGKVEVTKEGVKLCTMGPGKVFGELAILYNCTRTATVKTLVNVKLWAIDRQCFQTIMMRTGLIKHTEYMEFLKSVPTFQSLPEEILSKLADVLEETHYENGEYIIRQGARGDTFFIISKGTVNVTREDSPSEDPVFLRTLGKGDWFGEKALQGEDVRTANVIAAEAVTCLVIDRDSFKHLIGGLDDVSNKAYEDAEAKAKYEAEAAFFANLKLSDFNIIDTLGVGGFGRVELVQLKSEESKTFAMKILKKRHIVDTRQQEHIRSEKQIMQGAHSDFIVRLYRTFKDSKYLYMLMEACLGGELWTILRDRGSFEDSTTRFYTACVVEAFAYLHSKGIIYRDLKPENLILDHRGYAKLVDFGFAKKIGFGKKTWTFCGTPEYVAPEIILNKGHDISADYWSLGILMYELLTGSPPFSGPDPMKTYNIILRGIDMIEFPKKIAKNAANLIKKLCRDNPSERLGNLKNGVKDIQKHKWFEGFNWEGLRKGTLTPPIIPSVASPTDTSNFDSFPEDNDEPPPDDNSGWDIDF
# [15] = biological target: T5, cGMP-dependent protein kinase 1 (Homo sapiens); conditions: at 1 µM
# [16] = biological target: T6, cGMP-dependent protein kinase 2 (Homo sapiens) (UniProt Q13237); conditions: at 0.1 µM
# T6 sequence (whole entry): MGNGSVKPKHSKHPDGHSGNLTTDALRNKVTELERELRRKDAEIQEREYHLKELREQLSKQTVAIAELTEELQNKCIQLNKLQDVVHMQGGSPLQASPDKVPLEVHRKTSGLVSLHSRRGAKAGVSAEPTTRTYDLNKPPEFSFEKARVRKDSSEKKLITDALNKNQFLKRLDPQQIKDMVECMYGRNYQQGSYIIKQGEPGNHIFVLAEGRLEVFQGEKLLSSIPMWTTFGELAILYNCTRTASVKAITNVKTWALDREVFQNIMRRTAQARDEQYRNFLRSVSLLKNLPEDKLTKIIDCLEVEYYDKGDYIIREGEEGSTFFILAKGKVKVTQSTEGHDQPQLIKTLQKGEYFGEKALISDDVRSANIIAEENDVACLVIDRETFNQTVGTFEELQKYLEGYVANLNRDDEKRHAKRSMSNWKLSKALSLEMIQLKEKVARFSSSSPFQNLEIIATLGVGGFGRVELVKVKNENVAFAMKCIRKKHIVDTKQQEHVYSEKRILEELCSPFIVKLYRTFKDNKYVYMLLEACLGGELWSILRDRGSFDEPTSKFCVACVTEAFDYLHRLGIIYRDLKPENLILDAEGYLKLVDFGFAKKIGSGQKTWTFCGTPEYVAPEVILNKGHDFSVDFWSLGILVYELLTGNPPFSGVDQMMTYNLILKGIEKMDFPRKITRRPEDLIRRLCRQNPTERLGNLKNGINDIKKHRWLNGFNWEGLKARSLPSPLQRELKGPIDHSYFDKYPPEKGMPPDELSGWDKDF
# [17] = biological target: T6, cGMP-dependent protein kinase 2 (Homo sapiens); conditions: at 1 µM
# [18] = biological target: T7, cAMP-dependent protein kinase catalytic subunit PRKX (Homo sapiens) (UniProt P51817); conditions: at 0.1 µM
# T7 sequence (whole entry): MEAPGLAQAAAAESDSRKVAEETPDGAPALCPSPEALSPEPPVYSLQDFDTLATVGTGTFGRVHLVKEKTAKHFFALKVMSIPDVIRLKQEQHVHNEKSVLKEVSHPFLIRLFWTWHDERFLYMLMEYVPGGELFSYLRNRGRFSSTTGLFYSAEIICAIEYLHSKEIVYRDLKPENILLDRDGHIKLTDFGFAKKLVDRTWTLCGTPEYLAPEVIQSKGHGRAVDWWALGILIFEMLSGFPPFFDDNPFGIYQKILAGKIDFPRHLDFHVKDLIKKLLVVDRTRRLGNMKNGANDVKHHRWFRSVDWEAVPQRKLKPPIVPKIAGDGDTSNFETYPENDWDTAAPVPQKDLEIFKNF
# [19] = biological target: T7, cAMP-dependent protein kinase catalytic subunit PRKX (Homo sapiens); conditions: at 1 µM
# [20] = biological target: Rho-associated protein kinase 1 (Homo sapiens) (UniProt Q13464); conditions: at 0.1 µM;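 note: values are mean percent inhibition of ROCK1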
# Chain of Rho-associated protein kinase 1 (Homo sapiens) (Q13464 2-1354 limits assumed): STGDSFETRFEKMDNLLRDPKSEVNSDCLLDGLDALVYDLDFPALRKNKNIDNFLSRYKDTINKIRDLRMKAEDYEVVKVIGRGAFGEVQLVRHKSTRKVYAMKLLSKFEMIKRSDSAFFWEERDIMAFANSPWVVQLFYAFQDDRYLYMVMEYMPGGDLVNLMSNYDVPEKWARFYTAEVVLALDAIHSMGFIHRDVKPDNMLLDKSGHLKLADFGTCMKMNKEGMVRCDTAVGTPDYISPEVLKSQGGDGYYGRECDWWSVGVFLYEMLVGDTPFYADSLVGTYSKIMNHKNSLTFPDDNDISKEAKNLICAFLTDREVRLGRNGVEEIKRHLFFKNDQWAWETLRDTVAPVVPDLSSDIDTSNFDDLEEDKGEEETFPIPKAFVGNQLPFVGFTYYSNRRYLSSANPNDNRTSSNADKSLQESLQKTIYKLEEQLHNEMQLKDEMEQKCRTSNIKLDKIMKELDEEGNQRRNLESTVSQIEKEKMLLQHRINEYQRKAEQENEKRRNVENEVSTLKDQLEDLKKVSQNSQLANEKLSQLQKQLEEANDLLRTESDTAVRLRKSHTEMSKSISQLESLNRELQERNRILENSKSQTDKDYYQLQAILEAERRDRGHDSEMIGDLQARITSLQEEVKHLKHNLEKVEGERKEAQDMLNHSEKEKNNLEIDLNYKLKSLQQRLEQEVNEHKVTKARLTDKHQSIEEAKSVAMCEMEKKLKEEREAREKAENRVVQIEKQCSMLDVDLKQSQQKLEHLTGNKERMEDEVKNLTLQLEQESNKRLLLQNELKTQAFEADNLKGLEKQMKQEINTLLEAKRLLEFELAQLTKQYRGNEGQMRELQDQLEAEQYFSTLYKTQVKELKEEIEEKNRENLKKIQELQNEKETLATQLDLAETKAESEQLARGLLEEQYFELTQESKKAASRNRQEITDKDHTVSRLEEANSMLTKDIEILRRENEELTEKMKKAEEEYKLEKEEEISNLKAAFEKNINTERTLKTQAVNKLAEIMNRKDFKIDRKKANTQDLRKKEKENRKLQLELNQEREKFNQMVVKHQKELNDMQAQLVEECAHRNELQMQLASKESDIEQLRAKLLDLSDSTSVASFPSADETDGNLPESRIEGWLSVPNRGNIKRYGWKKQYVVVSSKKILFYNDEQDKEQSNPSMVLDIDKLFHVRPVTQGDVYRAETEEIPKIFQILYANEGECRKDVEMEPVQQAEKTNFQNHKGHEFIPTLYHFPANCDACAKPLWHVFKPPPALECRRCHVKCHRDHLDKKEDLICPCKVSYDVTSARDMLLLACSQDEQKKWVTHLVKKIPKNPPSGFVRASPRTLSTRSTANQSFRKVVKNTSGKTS
# Chain of Protein kinase C theta type (Homo sapiens) (Q04759 whole entry, looked up): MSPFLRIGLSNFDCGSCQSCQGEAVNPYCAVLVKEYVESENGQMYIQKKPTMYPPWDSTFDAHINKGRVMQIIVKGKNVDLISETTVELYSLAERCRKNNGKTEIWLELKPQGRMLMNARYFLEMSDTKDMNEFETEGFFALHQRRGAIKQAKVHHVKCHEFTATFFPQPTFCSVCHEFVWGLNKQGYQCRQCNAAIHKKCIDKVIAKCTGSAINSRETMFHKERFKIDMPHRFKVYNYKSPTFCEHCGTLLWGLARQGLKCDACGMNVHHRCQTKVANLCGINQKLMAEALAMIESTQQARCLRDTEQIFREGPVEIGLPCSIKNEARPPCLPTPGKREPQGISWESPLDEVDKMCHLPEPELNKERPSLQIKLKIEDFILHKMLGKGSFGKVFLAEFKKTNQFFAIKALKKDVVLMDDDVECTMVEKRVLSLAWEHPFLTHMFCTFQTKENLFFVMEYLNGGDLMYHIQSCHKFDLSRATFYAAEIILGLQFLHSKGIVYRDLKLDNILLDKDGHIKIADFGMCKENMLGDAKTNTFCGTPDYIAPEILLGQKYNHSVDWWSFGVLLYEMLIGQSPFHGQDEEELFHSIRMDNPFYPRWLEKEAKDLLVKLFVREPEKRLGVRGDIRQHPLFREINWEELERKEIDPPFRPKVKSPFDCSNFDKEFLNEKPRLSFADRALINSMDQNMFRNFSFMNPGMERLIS
# Chain of Protein kinase C beta type (Homo sapiens) (P05771 2-671 limits assumed): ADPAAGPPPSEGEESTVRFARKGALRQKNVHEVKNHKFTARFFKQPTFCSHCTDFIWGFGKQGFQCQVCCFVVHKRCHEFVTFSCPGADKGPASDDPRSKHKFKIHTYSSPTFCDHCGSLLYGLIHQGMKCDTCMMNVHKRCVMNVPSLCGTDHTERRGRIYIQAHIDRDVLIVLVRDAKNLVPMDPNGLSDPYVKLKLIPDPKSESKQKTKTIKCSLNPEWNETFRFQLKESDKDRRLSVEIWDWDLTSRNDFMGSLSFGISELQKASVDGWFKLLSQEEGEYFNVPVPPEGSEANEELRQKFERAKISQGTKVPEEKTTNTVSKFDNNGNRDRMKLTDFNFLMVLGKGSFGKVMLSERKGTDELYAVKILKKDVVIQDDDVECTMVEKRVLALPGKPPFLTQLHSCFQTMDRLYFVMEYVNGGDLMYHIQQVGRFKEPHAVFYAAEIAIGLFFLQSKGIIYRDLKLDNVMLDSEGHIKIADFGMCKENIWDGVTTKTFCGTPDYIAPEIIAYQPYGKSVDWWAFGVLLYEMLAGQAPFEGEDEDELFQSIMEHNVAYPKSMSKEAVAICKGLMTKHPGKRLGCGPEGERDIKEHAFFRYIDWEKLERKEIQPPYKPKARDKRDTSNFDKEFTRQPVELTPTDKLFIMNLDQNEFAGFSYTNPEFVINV
SMILES,inhibition [1] [%],inhibition [2] [%],inhibition [3] [%],inhibition [4] [%],inhibition [5] [%],inhibition [6] [%],inhibition [7] [%],inhibition [8] [%],inhibition [9] [%],inhibition [10] [%],inhibition [11] [%],inhibition [12] [%],inhibition [13] [%],inhibition [14] [%],inhibition [15] [%],inhibition [16] [%],inhibition [17] [%],inhibition [18] [%],inhibition [19] [%],inhibition [20] [%]
COc1cc(C)c(N(C)C(=O)CN(C)C)cc1Nc1nc(Nc2cccc(F)c2C(N)=O)c2cc[nH]c2n1,0.07,0.9,1.43,-0.27,-0.14,0.9,0.92,-1.96,-0.45,-2.04,-0.62,-1.31,0.06,0.67,3.77,2.1,2.31,0.78,-0.64,0.77
COc1cc(Nc2ncc3c(C)nc(-c4cccc(Oc5ccccc5)c4)n3n2)cc(OC)c1OC,2.12,0.93,1.81,0.31,-0.72,0.53,0.55,1.42,2.93,1.26,3,1.74,3.77,1.98,2.3,1.18,2.71,1.26,-0.03,1.05
C[C@@H](Oc1cc(-n2cnc3ccc(OCC4CCN(C)CC4)cc32)sc1C(N)=O)c1ccccc1Cl,6.3,1.84,2.7,4.47,15.3,3.47,11.6,6.16,12,7.73,12.1,5.81,12,3.88,7.13,3.5,7.56,1.81,-4.06,2.64
COc1cc2ncn(-c3cc(OCCc4ccccc4)c(C(N)=O)s3)c2cc1OC,1.47,1.14,1.71,0.51,-0.63,0.9,1.22,2.65,5.06,3.79,4.84,3.76,4.36,2.33,4.13,1.3,2.13,0.24,-4.15,0.26
CCc1cccc(CC)c1/C=C/c1cncc(C(=O)NC)c1,2.81,2.1,3.47,1.41,-0.25,0.14,-0.35,2.52,6.44,3.28,7.18,3.3,7.02,2.74,2.71,1.38,1.83,3.9,-1.34,0.87
